Compounds with a hit are over-represented: about 4.6% of the library has one in this group of screens.
D1 potentiator – Potentiators of Human D1 Dopamine Receptor: qHTS; D(1A) dopamine receptor (Homo sapiens), P21728; HEK293 TREx D1 cells, calcium flux, dopamine EC20 potentiation; potentiation, % at 10 µM; 360,000 tested, 0.036% active; AID 504651, 2011; in the data active = potentiation above about 30%; also: 0% is about no effect
TRHR agonist – qHTS for Small Molecule Agonists and Allosteric Enhancers of Human TRH Receptor: Primary Screen for Agonists; Thyrotropin-releasing hormone receptor (Homo sapiens), P34981; TRHR cells, calcium flux fluo-8, FDSS agonist mode; activation, % at 2 µM; 360,000 tested, 0.18% active; also: 0% is about no effect
Target sequence (P34981 whole entry, looked up): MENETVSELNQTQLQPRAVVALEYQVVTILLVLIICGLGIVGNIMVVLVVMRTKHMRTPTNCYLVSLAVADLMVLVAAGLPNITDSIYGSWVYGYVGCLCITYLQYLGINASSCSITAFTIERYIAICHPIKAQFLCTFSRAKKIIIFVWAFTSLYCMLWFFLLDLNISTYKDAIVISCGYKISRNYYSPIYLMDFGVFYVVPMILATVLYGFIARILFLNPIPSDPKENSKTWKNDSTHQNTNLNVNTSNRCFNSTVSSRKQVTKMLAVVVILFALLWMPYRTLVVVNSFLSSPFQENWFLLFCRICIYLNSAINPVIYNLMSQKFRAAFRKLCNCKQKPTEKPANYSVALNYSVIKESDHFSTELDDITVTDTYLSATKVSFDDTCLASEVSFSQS
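TRHR-expressing cells, plated overnight in medium with 10% serum, were loaded with fluo-8 calcium dye at room temperature. After a 10 s baseline, library compound was pin-added and calcium release was recorded kinetically (ex 480/em 530) as agonist response.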
D1 antag – Antagonist of Human D 1 Dopamine Receptor: qHTS; HEK293 TREx D1 cells, calcium flux, dopamine EC80; active compounds read low; activity change, negative = inhibition, % at 10 µM; 360,000 tested, 3.2% active; AID 504652, 2011; in the data active = activity change below about -30%; also: % is scaled to controls: 0 for no effect and ±100 for the full control effect
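HEK293 T-REx cells expressing inducible, force-coupled D1 receptor; no-wash Ca dye, 30–90 min RT. Cmpd → 180 s read at 1 Hz → EC80 DA → 180 s read.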
TRHR enhancer – qHTS for Small Molecule Agonists and Allosteric Enhancers of Human TRH Receptor: Primary Screen for Enhancers | enhancement, % at 2 µM | TRHR cells, fluo-8 calcium fluorescence, EC20 TRH enhancement | Thyrotropin-releasing hormone receptor (Homo sapiens), P34981 | 360,000 tested, 0.66% active; in the data active = enhancement above about 30%; also: 0% is about no effect
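TRHR-expressing cells loaded with fluo-8 calcium dye were read kinetically (ex 480/em 530) during compound addition, then stimulated with an EC20 of TRH (10 nM final). Enhancement of the Gq-mediated intracellular calcium response was scored.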
D1 agonist – Allosteric Agonists of the Human D1 Dopamine Receptor: qHTS. activation, % at 2 µM. HEK293 T-REx D1 cells, calcium flux, agonist mode. 360,000 tested, 1% active. AID 504660, 2011. D(1A) dopamine receptor (Homo sapiens), P21728; also: 0% is about no effect
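Agonism was scored from calcium flux recorded over 180 s (1 read/s) after pintool compound addition, following a 10-cycle baseline. Cells were inducible force-coupled HEK293 TREx D1, plated overnight at 30 C and loaded with no-wash calcium dye.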
* hit, by the source's call; ! = not confirmed by another sample. Rule as the data show it, unless noted: active = activation above about 30%; inactive = the rest.

Results for N#C/C(=C/c1ccc(N2CCCCC2)o1)C(=O)Nc1ccc2ccccc2c1 ?
D1 potentiator: -8; TRHR agonist: 106*; D1 antag: -38*; TRHR enhancer: -14; D1 agonist: 313*

Results for CCC(=O)Nc1cccc(NC(=S)NC(=O)c2ccc(C)cc2)c1 ?
D1 potentiator: -4; TRHR agonist: 0; D1 antag: -2; TRHR enhancer: 2; D1 agonist: 2

How did Cc1cccc(C)c1NC1=NC2(CCCCC2)N=C(N)N1 do in these assays?
D1 potentiator: 1; TRHR agonist: 1; D1 antag: -3; TRHR enhancer: -10; D1 agonist: 2

What do the screens show for `OC(CCCN1CCCCC1)(c1ccccc1)c1ccccc1`?
D1 potentiator: -3; TRHR agonist: 0; D1 antag: -34*; TRHR enhancer: 4; D1 agonist: 3

Results for COc1ccc(C2Nc3ccccc3C(=O)N2Cc2ccccc2)cc1 (stereo not given) ?
D1 potentiator: -4; TRHR agonist: -1; D1 antag: -39*; TRHR enhancer: -2; D1 agonist: 4

What do the screens show for `Cc1cccc(C)c1NC(=O)/C(C#N)=C/c1ccsc1`?
D1 potentiator: 5; TRHR agonist: 0; D1 antag: -35*; TRHR enhancer: -2; D1 agonist: 3

What do the screens show for `O=C(NNC(=O)c1ccccc1O)c1ccc(Cl)c(S(=O)(=O)N2CCc3ccccc32)c1`?
D1 potentiator: 1; TRHR agonist: 0; D1 antag: -33*; TRHR enhancer: -6; D1 agonist: 9

What do the screens show for `CCOC(=O)c1noc2nc(C)n(CC(=O)Nc3cccc(OC)c3)c(=O)c12`?
D1 potentiator: -1; TRHR agonist: 0; D1 antag: 12; TRHR enhancer: -2; D1 agonist: 0

How did C/C(=N\N=C1\NC(=O)CC(C(=O)O)S1)c1ccc(F)cc1 (stereo not given) do in these assays?
D1 potentiator: -4; TRHR agonist: 0; D1 antag: 2; TRHR enhancer: 2; D1 agonist: 3

How did CCCCCCCCCCCCCCCC[n+]1cccc(C(=O)N(CC)CC)c1 do in these assays?
D1 potentiator: 15; TRHR agonist: 0; D1 antag: -21; TRHR enhancer: 2; D1 agonist: 279*

Results for CCOc1ccccc1C(=O)Nc1cc(-c2nc3cccnc3s2)ccc1C ?
D1 potentiator: 3; TRHR agonist: 1; D1 antag: 27; TRHR enhancer: 1; D1 agonist: 16

Results for Cn1c(/C(C#N)=C/C2CC=CCC2)nc2ccccc21 (stereo not given) ?
D1 potentiator: -12; TRHR agonist: -1; D1 antag: 6; TRHR enhancer: -1; D1 agonist: 3

Results for Cn1c(NCCCO)nc2c1c(=O)n(Cc1cccc(F)c1)c(=O)n2C ?
D1 potentiator: 1; TRHR agonist: 0; D1 antag: 4; TRHR enhancer: 9; D1 agonist: 0

What do the screens show for `Cc1ccccc1NS(=O)(=O)c1ccc(Br)s1`?
D1 potentiator: 1; TRHR agonist: -2; D1 antag: -21; TRHR enhancer: 10; D1 agonist: 50*

Results for Cn1cc(C(=O)O)c(=O)c2cc(S(=O)(=O)N3CCOCC3)ccc21 ?
D1 potentiator: 0; TRHR agonist: 0; D1 antag: -11; TRHR enhancer: 5; D1 agonist: -4

What do the screens show for `COc1ccc(C)c2sc(N(CCCN(C)C)C(=O)c3ccc4c(c3)OCCO4)nc12`?
D1 potentiator: -13; TRHR agonist: 0; D1 antag: -21; TRHR enhancer: -2; D1 agonist: 66*

How did COc1ccc(C2Nc3ccccc3NC3=C2C(=O)CC(C)(C)C3)c(OC)c1OC (stereo not given) do in these assays?
D1 potentiator: -2; TRHR agonist: 0; D1 antag: 1; TRHR enhancer: -5; D1 agonist: -1

How did CC1=C(C)CC(C(=O)NCCCN2CCCC2=O)C(C(=O)O)C1 (stereo not given) do in these assays?
D1 potentiator: -6; TRHR agonist: 0; D1 antag: -5; TRHR enhancer: -8; D1 agonist: 1

How did O=C(C1COc2ccccc2O1)N1CCN(c2nc3ccccc3s2)CC1 (stereo not given) do in these assays?
D1 potentiator: -8; TRHR agonist: 0; D1 antag: -62*; TRHR enhancer: 3; D1 agonist: 6

Results for Cc1nc2nc(NCc3ccccc3Cl)[nH]n2c(=O)c1Cc1ccccc1 ?
D1 potentiator: 0; TRHR agonist: 0; D1 antag: 7; TRHR enhancer: -6; D1 agonist: 1

Results for O=C(NCCc1ccc(C(F)(F)F)cc1)C1CCC(=O)N(CCCN2CCCC2=O)C1 (stereo not given) ?
D1 potentiator: -9; TRHR agonist: 0; D1 antag: -40*; TRHR enhancer: 5; D1 agonist: 0

How did Cc1ncc(CN2CCC(C(=O)Nc3ccc(-n4cccn4)cc3)CC2)s1 do in these assays?
D1 potentiator: 13; TRHR agonist: 0; D1 antag: 2; TRHR enhancer: 30*; D1 agonist: 4

Results for COc1ccc2c(c1)CC(C(=O)NCCc1ccc(S(N)(=O)=O)cc1)CO2 (stereo not given) ?
D1 potentiator: 2; TRHR agonist: 0; D1 antag: 8; TRHR enhancer: 3; D1 agonist: 0

What do the screens show for `O=C(Nc1ccccc1)c1cc(N2CCOCC2)nc2ccccc12`?
D1 potentiator: 0; TRHR agonist: 0; D1 antag: -55*; TRHR enhancer: 1; D1 agonist: 1

Results for CCn1ccc2cc(S(=O)(=O)N3CCCN(C(=O)NCCOC)CC3)ccc21 ?
D1 potentiator: -2; TRHR agonist: 0; D1 antag: 24; TRHR enhancer: -2; D1 agonist: 4

How did COCCCn1c(Cc2csc(Nc3ccccc3)n2)nnc1SCC(N)=O do in these assays?
D1 potentiator: -1; TRHR agonist: 0; D1 antag: -36*; TRHR enhancer: -3; D1 agonist: 1

How did CCCCCCCCCCCCCCCC(=O)OC(CC(=O)O)C[N+](C)(C)C (stereo not given) do in these assays?
D1 potentiator: -7; TRHR agonist: 0; D1 antag: -34*; TRHR enhancer: -11; D1 agonist: 75*

What do the screens show for `COc1ccc2c(c1)Cc1sc(NC(=O)c3ccccc3C)nc1-2`?
D1 potentiator: 0; TRHR agonist: -1; D1 antag: 2; TRHR enhancer: -1; D1 agonist: 2

Results for CC(=O)N1CCc2c(sc3c2c(=O)n(-c2ccccc2C)c(=O)n3CC(=O)Nc2ccccc2)C1 ?
D1 potentiator: -2; TRHR agonist: 0; D1 antag: 3; TRHR enhancer: 48*; D1 agonist: 0
